Source: PubChem BioAssay AID2685 (National Center for Advancing Translational Sciences (NCATS), 2010)
About 2,100 (0.66%) of roughly 320,000 compounds were called active. Inconclusive results (about 53%) are left out. Calls follow the shape of the dose curve; as a rule, active = well fitted inhibition curve with a large enough effect in the signal ratio, with a control signal flat (not every such curve was filed as active); inconclusive = small, poorly fitted or top-dose-only effect, or effect the other way, or a change in a side signal; inactive = flat fitted curve, though single readings scatter; the % refers to the signal ratio. What follows is part of a selection rich in actives, with near analogues and random picks from the rest.

Assay: qHTS Assay for Lipid Storage Modulators in Drosophila S3 Cells;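 as to cell number change: cells counted by Cell Tracker Red CMTPX staining in the red channel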; as to lipid storage change, negative = inhibition: % is scaled to controls: 0 for no effect and ±100 for the full control effect
Conditions: BODIPY lipid droplet fluorescence, 18-24 h, cells fed with added oleic acid; cell number change: measured here: cell count max response; series mostly up to 46.1 µM
Outline: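 Laser-scanning cytometry quantifies lipid droplet accumulation (500–530 nm total intensity; droplet/cell object ratio) in oleic acid-fed (400 uM added) Drosophila S3 cells treated with a concentration series. 20 uM Triacsin C defined 100% inhibition.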
Potency is read from the fitted curve at half-maximal effect.

Row | SMILES | Potency | cell number change [%] | lipid storage change, negative = inhibition
1 | O=C(N/N=C\c1cccnc1)C1c2ccccc2Oc2ccccc21 | inactive | -0.813 | –
2 | CN(C)S(=O)(=O)c1cccc(NC(=O)COC(=O)CCc2nc3ccccc3s2)c1 | inactive | 27.2 | –
3 | CCC(C)C1NC(=S)N(Cc2ccccc2)C1=O (stereo unspecified) | inactive | -14.7 | –
4 | CC1CC(C)CN(C(=O)COC(=O)c2nn(C)c(=O)c3ccccc23)C1 (stereo unspecified) | inactive | 14.1 | –
5 | O=C(Nc1cc(Cl)ccc1Oc1ccccc1)C1=COCCO1 | inactive | -27.8 | –
6 | COc1cc(C(=O)O)ccc1OCC(=O)N1CCOCC1 | inactive | -12 | –
7 | COc1ccccc1CNC(=O)c1sccc1-c1ccccc1 | inactive | 7.94 | –
8 | CCOc1ccc(NC(=O)CCC(=O)NNC(=O)Nc2ccc(Cl)cc2)cc1 | inactive | 10.6 | –
9 | COc1ccc(OC)c(NC(=O)CCCC(=O)NC2CCCCC2)c1 | 7.31 µM (active) | -7.97 | –
10 | O=C(NCc1cccnc1)c1ccc(Cl)c(S(=O)(=O)N2CCOCC2)c1 | inactive | -4.25 | –
11 | O=C(COC(=O)/C=C/c1cccc(F)c1)Nc1ncccn1 | inactive | -0.367 | –
12 | Cc1nnc(-c2ccc(Oc3ccc(Br)cc3)c([N+](=O)[O-])c2)o1 | inactive | 2.33 | –
13 | CC(C)c1ccc(/C=C2\SC(=S)N(CCC(=O)N3CCCCC3CCO)C2=O)cc1 (stereo unspecified) | inactive | -22.4 | –
14 | O=C(CSc1ccc(-c2ccccn2)nn1)N1CCCC1 | inactive | 4.79 | –
15 | CC(CC(=O)N1CCN(c2cccc(Cl)c2)CC1)S(=O)(=O)c1ccc2c(c1)NC(=O)CO2 (stereo unspecified) | 6.51 µM (active) | – | –
16 | O=C(O)C1CC=CCC1C(=O)Nc1ccccc1 (stereo unspecified) | inactive | – | –
17 | CCCC(C)n1[nH]c(=O)cc1N (stereo unspecified) | inactive | 0.134 | –
18 | NNC(=O)/C(=C\c1ccc(Br)cc1)NC(=O)c1cccs1 | inactive | 2.9 | –
19 | CCN(CC)CCNC(=O)c1ccccc1N | 23.1 µM (active) | -10.7 | –
20 | O=C(N/N=C/c1ccco1)C12CC3CC(CC(C3)C1)C2 | inactive | -15.4 | –
21 | N#C/C(=C\c1ccc(-c2ccccc2C(=O)O)o1)c1nc2ccccc2[nH]1 | inactive | -1.22 | –
22 | NC(=O)c1ccc(Oc2ccc(-c3nnco3)cc2)c([N+](=O)[O-])c1 | inactive | 16.7 | –
23 | CCC1CCCCN1CCCNC(=O)CCC(=O)N1CCOc2ccccc21 (stereo unspecified) | inactive | 10.7 | –

Row | SMILES | Potency | cell number change [%] | lipid storage change, negative = inhibition
24 | Cc1cccc(N2CC(C(=O)NCCC3=CCCCC3)CC2=O)c1C (stereo unspecified) | inactive | – | –
25 | CN(CCNC(=O)c1cn(C)c2ccc(S(=O)(=O)N3CCCC3)cc2c1=O)CCc1ccccc1 | inactive | – | –
26 | S=C(NCCc1ccccc1)N1CCn2cccc2C1c1ccncc1 (stereo unspecified) | 7.31 µM (active) | 15.3 | –
27 | CCC(=O)Nc1nc(C)c(-c2csc(Nc3cccc(C(=O)O)c3)n2)s1 | inactive | 10.2 | –
28 | Cc1cccc(-n2ncc3c2CCCC3NC(=O)CCN2CCCO2)c1C (stereo unspecified) | inactive | -19.9 | –
29 | O=C1/C(=C/c2ccsc2)N2CCC1CC2 | inactive | -5.13 | –
30 | COCCNS(=O)(=O)c1ccc(F)c(OC)c1 | 20.6 µM (active) | 2.25 | –
31 | Cc1cccc2c1N(CCCOc1ccccc1)C(=O)C2=O | inactive | 4.6 | –
32 | Cc1ccc(S(=O)(=O)N2CCN(S(=O)(=O)c3ccc(C)cc3)C3OCCOC32)cc1 (stereo unspecified) | inactive | -0.0898 | –
33 | Cc1sc(-n2cccc2)c(C(=O)O)c1C | 1.84 µM (active) | -19.7 | –
34 | O=C(O)c1ccc(N/N=C/c2cn(Cc3ccc(F)cc3)c3ccccc23)cc1 | inactive | 0.719 | –
35 | O=C(Nc1ccccc1NC(=O)c1ccco1)c1ccccc1 | 1.46 µM (active) | -10 | –
36 | CN(C)c1ccc(/C=N/NC(=O)c2ccccc2O)o1 | inactive | – | –
37 | COc1ccc(CN2CCN(C)CC2)cc1OCc1ccccc1 | 18.4 µM (active) | -3.92 | –
38 | CCOc1ncccc1-c1nc(-c2cccs2)no1 | inactive | -0.414 | –
39 | Cc1cc(C)cc(N(CC(=O)NC2CCCC2)C(=O)c2csnn2)c1 | inactive | 20 | –
40 | O=C(NCCO)C(=O)Nc1cc2c3c(c1)CCN3C(=O)CC2 | inactive | -29 | –
41 | CCC(C)(C)n1nnnc1C(c1cccc(C#N)c1)N1CCN(c2cccc(C)c2C)CC1 (stereo unspecified) | inactive | 0.845 | –
42 | Cc1cc(C)cc(C(=O)N2CC(C)OC(C)C2)c1 (stereo unspecified) | inactive | 20.2 | –
43 | CCCN(CC(=O)Nc1ccccc1C)C(=O)c1ccc(-c2ccc([N+](=O)[O-])cc2)o1 | 11.6 µM (active) | – | –
44 | Cc1ccc(/C=C2\SC(=S)N(CCCC(=O)NNC(=O)c3ccccc3O)C2=O)cc1 | inactive | 17.7 | –
45 | COc1ccc(C2/C(=C(\O)c3ccc(OC)c(Cl)c3)C(=O)C(=O)N2CCN(C)C)cc1 (stereo unspecified) | inactive | 7.61 | –
46 | COC(=O)c1c(NC(=O)c2ccc(N(C)S(=O)(=O)c3ccc(C)cc3)cc2)sc2c1CCCC2 | inactive | -4.01 | –

Row | SMILES | Potency | cell number change [%] | lipid storage change, negative = inhibition
47 | O=C1/C(=C/c2ccccc2)SC(=S)N1CC(=O)N1CCCCC1c1cccnc1 (stereo unspecified) | inactive | 6.85 | –
48 | CCC(Sc1nc2ccccc2o1)C(=O)O (stereo unspecified) | inactive | 11.5 | –
49 | CC(=O)Nc1ccc(SCCN2CC[C@@H](C(C)(C)C)CCC2=O)cc1 | inactive | -1.32 | –
50 | Cc1ccc(OCC(=O)NCCCNC(=O)c2ccncc2)cc1 | inactive | 0.901 | –
51 | CCOc1ccc(/C=N/NC(=O)c2cc3ccccc3cc2OC)cc1 | inactive | – | –
52 | c1ccc(-n2nnnc2Oc2cccc3cccnc23)cc1 | inactive | – | –
53 | COc1cc(NC(=O)c2cccnc2)c(OC)cc1NC(=O)c1ccc(Br)cc1 | inactive | 15.3 | –
54 | C=CCN(C(=O)c1csnn1)C(C(=O)NC1CCCC1)c1ccccc1 (stereo unspecified) | inactive | 15.2 | –
55 | COc1ccc(/C=C(\NC(=O)c2ccc(OC)cc2)C(=O)Nc2ccc(C(=O)O)cc2)cc1 | inactive | 11.1 | –
56 | CSc1ccc(NC(=O)N2CCN(c3nc4ccccc4s3)CC2)cc1 | inactive | – | –
57 | CCc1ncc(CN2CCCC(C(=O)Nc3cccc(-c4cccc(C)c4)c3)C2)cn1 (stereo unspecified) | inactive | 8.11 | –
58 | COc1ccc(/C=C/c2c([N+](=O)[O-])c(=O)n(C)c(=O)n2C)cc1 | inactive | -2.6 | –
59 | Cc1ccc(-n2ncc(C(=O)N3CCN(C(=O)c4ccco4)CC3)c2-n2cccc2)cc1 | inactive | -13.4 | –
60 | CC1CN(C(=O)c2ccc(COc3ccc4ccccc4c3)o2)CC(C)O1 (stereo unspecified) | inactive | 18.9 | –
61 | CCCNc1c(NS(=O)(=O)c2ccc(Br)cc2)c(=O)oc2ccccc12 | inactive | -47.1 | –
62 | CC(=O)NC12CC3CC(C1)CC(C(=O)Nc1nc4c(C)cccc4s1)(C3)C2 | 5.8 µM (active) | -14.2 | –
63 | CCc1cc(=O)oc2cc(OCC(=O)NCCCN3CCCC3=O)ccc12 | inactive | 3.54 | –
64 | CCCOc1ccc(C(C)=O)cc1CC(C(=O)OCC)C(=O)OCC | inactive | 1.14 | –
65 | N#Cc1nc(COc2ccc(Br)cc2)oc1N1CCCCCC1 | – | 7.38 | 17.2% [at 9.22 µM] (inactive)
66 | O=C(NC1=NCCS1)c1cccc(NC(=O)c2ccco2)c1 | inactive | – | –
67 | CC(=O)C1=C(O)C(=O)N(Cc2ccccc2)C1c1ccccc1F (stereo unspecified) | 18.4 µM (active) | -6.03 | –
68 | O=C(NCC(=O)N(CCN1CCOCC1)C(C(=O)NC1CCCC1)c1ccccc1)c1cccs1 (stereo unspecified) | inactive | -0.374 | –
69 | O=C(CSc1ncn[nH]1)c1ccc(OC(F)F)cc1 | inactive | 6.27 | –

Row | SMILES | Potency | cell number change [%] | lipid storage change, negative = inhibition
70 | CCN1C(=O)c2cccc3c(Cl)ccc1c23 | inactive | -17.2 | –
71 | CCOc1cc(C(c2c(C)[nH][nH]c2=O)c2c(C)[nH][nH]c2=O)ccc1OS(=O)(=O)c1ccc(C)cc1 | inactive | 16 | –
72 | C=CCN1C(=O)/C(=C\c2ccc(Cl)cc2)N=C1SCC(=O)NC1CCCCC1 | inactive | 1.87 | –
73 | COc1cc(CN2CCC(Cc3ccccc3)CC2)c([N+](=O)[O-])cc1OC | inactive | 21.3 | –
74 | O=C(NCc1ccccc1)/C(=C/c1ccc([N+](=O)[O-])cc1)NC(=O)c1ccco1 | inactive | -3.81 | –
75 | CC(=O)c1c(C)[nH]c(C(=O)Nc2ccccn2)c1C | 29.1 µM (active) | -7.6 | –
76 | Cc1ccc(NS(=O)(=O)c2ccc(Cl)s2)cc1S(=O)(=O)N(C)C | inactive | 9.65 | –
77 | COc1ccc(/C(C)=N/NC(=O)CNC(=O)/C=C\c2ccco2)cc1 | inactive | 25.3 | –
78 | Cc1ccc(N/C(CSC(N)=O)=N/S(=O)(=O)c2ccccc2)cc1 | 16.4 µM (active) | – | –
79 | Cc1ccc(C(C[N+](=O)[O-])n2nc(C)cc2C)cc1 (stereo unspecified) | inactive | 28.9 | –
80 | Clc1ccccc1C1CC(c2ccccc2)=Nc2ccccc2N1 (stereo unspecified) | inactive | -20.8 | –
81 | COc1ccccc1C(=O)Nc1ccc(Br)c2cccnc12 | 1.64 µM (active) | -27.2 | –
82 | CC(OC(=O)Cc1c(F)cccc1Cl)C(=O)NC1CCCCC1C (stereo unspecified) | 16.4 µM (active) | -24.1 | –
83 | Cc1ccc(S(=O)(=O)NNC(=O)C2CCCCC2)cc1 | 0.651 µM (active) | 6.31 | –
84 | CC1CCCN(C(=O)Cn2c3ccccc3c3nc4n(c(=O)c32)CCS4)C1 (stereo unspecified) | 7.31 µM (active) | -9.4 | –
85 | CCc1ccc(C(=O)c2oc3nc(C)cc(C)c3c2N)cc1 | 25.9 µM (active) | -19.5 | –
86 | COc1ccc(-c2nc(SCC(=O)NC3CCCCC3)n[nH]2)cc1 | inactive | -21.7 | –
87 | O=C(CCCn1c(=O)[nH]c2ccsc2c1=O)N1CCN(c2ccccn2)CC1 | inactive | -2.15 | –
88 | CCOc1ncccc1C(=O)OCC(=O)N1CC(=O)Nc2ccccc21 | inactive | – | –
89 | CC(C)CNC(=O)NC(=O)CSc1nc2ccccc2n1CC(C)C | inactive | – | –
90 | CCCNC(=O)C1CCN(S(=O)(=O)c2ccc3nc4c(c(C(=O)O)c3c2)CCCCC4)CC1 | inactive | 4.41 | –
91 | O=C(c1sc(N2CCOCC2)nc1-c1ccccc1)N1CCCCC1 | inactive | 3.25 | –
92 | Cc1nc(CS(=O)c2ccc(Cl)cc2)cc(N2CCOCC2)n1 (stereo unspecified) | inactive | -22.4 | –
